# Laboratory results as given in PubChem BioAssay AID624255 (Broad Institute, 2012).
# The whole screen tested about 77,000 compounds, of which about 4,600 (6%) were called active. Inconclusive results (about 1%) are left out. The list comes from a sample in which actives are over-represented; it also holds similar structures and randomly drawn compounds. Unmarked numbers belong to inactive results.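 How the source made its calls: active means mean inhibition above about 93%, with at least 55% of replicates each passing it (limit read from the data, passing the limit was not always enough); inconclusive means only one of those two conditions holds; inactive means neither condition holds.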
# Test: T. cruzi intracellular proliferation inhibitors, primary screen, cell-based, beta-gal Tulahuen parasites, NIH3T3 host, luminescence (AID 624255)
# Conditions: T. cruzi beta-gal in NIH3T3, GalScreen luminescence, 90 h; at 8.34 µM; stronger effect = higher value
row,SMILES,inhibition
1,C[C@@H]1CN([C@H](C)CO)C(=O)c2cc(NC(=O)Cc3ccccc3)ccc2O[C@@H](C)CCCCO[C@H]1CN(C)C(=O)Cc1ccccc1,-33.3%
2,Cc1ccc(S(=O)(=O)N(C)C[C@@H]2OCCCC[C@H](C)Oc3ccc(NS(=O)(=O)c4cn(C)cn4)cc3C(=O)N([C@H](C)CO)C[C@@H]2C)cc1,39.1%
3,CCN(C[C@@H]1[C@@H](c2ccccc2)[C@H](CO)N1C(C)=O)C(=O)NC(C)C,7.85%
4,C[C@@H]1CCCCO[C@@H](CN(C)Cc2ccc(C(=O)O)cc2)[C@@H](C)CN([C@@H](C)CO)C(=O)c2cc(NC(=O)Nc3ccc(C(F)(F)F)cc3)ccc2O1,14.7%
5,CO[C@H]1CN(C)C(=O)c2cc(NC(=O)C3CCC3)ccc2OC[C@H](C)N(Cc2nccs2)C[C@H]1C,16.8%
6,C[C@H]1CCCCO[C@@H](CN(C)Cc2ccc3c(c2)OCO3)[C@@H](C)CN([C@@H](C)CO)C(=O)c2cc(NC(=O)Nc3ccc(F)cc3)ccc2O1,77.3%
7,C[C@H](CO)N1C[C@H](C)[C@H](CN(C)C(=O)Nc2cccc3ccccc23)Oc2ncc(C#Cc3ccccc3)cc2C1=O,122% (active)
8,O=C(C[C@H]1CC[C@H]2[C@@H](COC[C@@H](O)CN2CCC(F)(F)F)O1)NCc1ccc2c(c1)OCO2,-35.7%
9,CC(C)NC(=O)N(C)C[C@H]1OCCCC[C@H](C)Oc2ccc(NC(=O)Nc3ccc(C(F)(F)F)cc3)cc2C(=O)N([C@H](C)CO)C[C@@H]1C,36.4%
10,C[C@H]1CN([C@@H](C)CO)C(=O)c2c(c3ccccc3n2C)-c2ccccc2CO[C@H]1CN(C)S(=O)(=O)c1ccc(C#N)cc1,29.4%
11,COc1cccc(S(=O)(=O)N(C)C[C@H]2Oc3cc(C#CCN(C)C)ccc3S(=O)(=O)N([C@H](C)CO)C[C@H]2C)c1,75.2%
12,C[C@@H]1CCCCO[C@H](CN(C)C(=O)Cc2ccccc2)[C@@H](C)CN([C@@H](C)CO)C(=O)c2cc(NC(=O)c3ccccc3)ccc2O1,46.7%
13,O=C(Nc1cc(Cl)cc(Cl)c1)N[C@@H]1CC[C@H](CCNS(=O)(=O)c2cccc(F)c2)O[C@H]1CO,17.2%
14,N#C[C@H]1[C@@H](c2ccc(C3=CCCCC3)cc2)[C@@H](CO)N1C(=O)NC1CCCCC1,101% (active)
15,COc1cccc(S(=O)(=O)N[C@H]2CC[C@H](CCN)O[C@H]2CO)c1,-31.7%
16,O=C(NC[C@@H]1[C@@H](c2ccccc2)[C@H](CO)N1C(=O)C1CCC1)NC1CCCC1,-28.8%
17,C[C@@H]1CCCCO[C@@H](CN(C)Cc2ccc3c(c2)OCO3)[C@@H](C)CN([C@@H](C)CO)C(=O)c2cc(NC(=O)Nc3ccccc3)ccc2O1,99.9% (active)
18,Cn1cnc(S(=O)(=O)N2C[C@H](O)COC[C@@H]3O[C@H](CC(=O)NC4CCCC4)CC[C@H]32)c1,5.65%
19,C[C@@H]1CN([C@H](C)CO)C(=O)c2cc(-c3ccc(C#N)cc3)cnc2O[C@@H]1CN(C)C(=O)Nc1ccccc1,33.2%
20,COc1ccc(CNC(=O)C[C@H]2C[C@H]3c4cc(NS(C)(=O)=O)ccc4O[C@H]3[C@@H](CO)O2)cc1,-53%
21,Cc1noc(C)c1S(=O)(=O)Nc1ccc2c(c1)C(=O)N([C@@H](C)CO)C[C@@H](C)[C@@H](CN(C)S(=O)(=O)c1ccccc1)OCCCC[C@H](C)O2,-37.4%
22,CC=Cc1ccc2n(c1=O)C[C@H]1[C@H](CO)[C@@H](C(=O)NCC3CC3)N(Cc3nccs3)[C@@H]21 (mixture of isomers),-71.1%
23,C[C@H](CO)N1C[C@H](C)[C@H](CN(C)Cc2ccc(C(F)(F)F)cc2)OCCCC[C@H](C)Oc2ccc(NS(=O)(=O)c3ccc(Cl)cc3)cc2C1=O,98.6% (active)
